Counter-ions that a name gives are not always drawn.
Tests used:
Conditions in all cases: 20 µM
[1] = test system: Haemophilus parainfluenzae; assay: growth AUC normalised to DMSO control (fraction of control); higher = less growth inhibition, active = hit call of the paper
Procedure, shortened: (§1)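 Hemin and NAD were added to the medium for Haemophilus parainfluenzae. All pathogens, after two anaerobic passages, were inoculated at a starting OD578 of 0.01 into pre-reduced mGAM plates with 20 μM compound and 1% DMSO under breathable seals, and OD578 was read hourly for 24 h in three biological replicates. AUC of each growth curve was obtained with the trapezoidal rule up to the exponential-to-stationary transition and normalised to DMSO controls from the same plate.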

[2] = test system: Salmonella enterica typhimurium; assay: as above
Procedure, shortened: as §1

Shigella flexneri = assay: as above
Procedure, shortened: as §1

Vibrio cholerae = assay: as above
Procedure, shortened: as §1

[3] = test system: Yersinia pseudotuberculosis; assay: as above
Procedure, shortened: as §1

P. vulgatus RND KO = assay: growth AUC normalised to DMSO control (median) (fraction of control); higher = less growth inhibition, active = hit call of the paper
Procedure, shortened: (§2)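 After two overnight anaerobic passages, strains were inoculated at OD578 0.01 into mGAM in 96-well plates containing approved-drug library compounds at 20 μM and 1% DMSO. Growth was followed by reading OD578 hourly for 24 h within an anaerobic incubator. Area under the curve, taken by the trapezoidal rule up to the start of stationary phase, was normalised to same-plate vehicle wells, and the median of three biological replicates is listed.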

P. vulgatus WT = assay: as above
Procedure, shortened: as §2

[4] = test system: S. enterica typhimurium WT; assay: as above
Procedure, shortened: as §2

[5] = test system: S. enterica typhimurium tolC KO; assay: as above
Procedure, shortened: as §2

Measured: growth AUC normalised to DMSO control
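Throughout, for growth AUC normalised to DMSO control (median): active when median AUC fell below 0.1.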

C#C[C@]1(O)CC[C@H]2[C@@H]3CCC4=CC(=O)CCC4=C3C=C[C@@]21CC [Gestrinone]
inactive: [1] 1.03 | [2] 0.989 | Shigella flexneri 1.03 | Vibrio cholerae 1.01 | [3] 1.01 | P. vulgatus RND KO 1.01 | P. vulgatus WT 1.07 | [4] 1.01 | [5] 0.986

CCC(COC(=O)c1cc(OC)c(OC)c(OC)c1)(c1ccccc1)N(C)C (configuration not stated) [Trimebutine]
inactive: P. vulgatus RND KO 1 | P. vulgatus WT 1.01 | [4] 1 | [5] 0.936

COC[C@@H](NC(C)=O)C(=O)NCc1ccccc1 [Lacosamide]
inactive: P. vulgatus RND KO 0.998 | P. vulgatus WT 1 | [4] 0.987 | [5] 1

C[CH2][Hg][S]c1ccccc1C(=O)[O-].[Na+] [Thimerosal]
active: [2] 0.932 | Shigella flexneri 0.828 | P. vulgatus RND KO 0.0191
inactive: [1] 1.2 | Vibrio cholerae 0.935 | [3] 1 | P. vulgatus WT 0.341 | [4] 0.91 | [5] 0.956

CC(C)C[C@H](CN)CC(=O)O [Pregabalin]
inactive: P. vulgatus RND KO 0.971 | P. vulgatus WT 0.976 | [4] 0.991 | [5] 0.989

C[C@]12C/C(=C/O)C(=O)C[C@@H]1CC[C@@H]1[C@@H]2CC[C@@]2(C)[C@H]1CC[C@]2(C)O [Oxymetholone]
inactive: P. vulgatus RND KO 0.918 | P. vulgatus WT 1 | [4] 1.01 | [5] 0.956

O=C(O[C@H]1C[N+]2(CCCOc3ccccc3)CCC1CC2)C(O)(c1cccs1)c1cccs1 [Aclidinium bromide]
inactive: P. vulgatus RND KO 1 | P. vulgatus WT 1 | [4] 1.01 | [5] 1

CCCCCC[C@H]1C(=O)O[C@H](C)[C@H](NC(=O)c2cccc(NC=O)c2O)C(=O)O[C@@H](C)[C@@H]1OC(=O)CC(C)C [Antimycin A]
inactive: P. vulgatus RND KO 1.03 | P. vulgatus WT 1.05 | [4] 1.01 | [5] 1.01

CC(C)c1cccc(C(C)C)c1O [Propofol]
inactive: [1] 0.988 | [2] 1.01 | Shigella flexneri 1.01 | Vibrio cholerae 1.01 | [3] 0.985 | P. vulgatus RND KO 1.05 | P. vulgatus WT 1.05 | [4] 1.01 | [5] 0.993

CNC(C)(C)Cc1ccccc1 [Mephentermine hemisulfate]
inactive: [1] 1.09 | [2] 1.03 | Shigella flexneri 1.03 | Vibrio cholerae 1.06 | [3] 0.977 | P. vulgatus RND KO 1.03 | P. vulgatus WT 1.08 | [4] 1 | [5] 0.994

CC(N)C(O)c1ccccc1 (configuration not stated) [Phenylpropanolamine hydrochloride]
inactive: [1] 1.07 | Shigella flexneri 1.03 | Vibrio cholerae 1.01 | [3] 0.972 | P. vulgatus RND KO 1.03 | P. vulgatus WT 1.02 | [4] 1.01 | [5] 1.01

CN1C(=O)COc2c(C(=O)NC3CN4CCC3CC4)cc(Cl)cc21 (configuration not stated) [Azasetron hydrochloride]
inactive: P. vulgatus RND KO 1.02 | P. vulgatus WT 1.04 | [4] 1.01 | [5] 1.01

CCN(CC)C(C)C(=O)c1ccccc1 (configuration not stated) [Amfepramone hydrochloride]
inactive: [1] 0.998 | [2] 0.995 | Shigella flexneri 0.982 | Vibrio cholerae 0.999 | [3] 1.02 | P. vulgatus RND KO 1.01 | P. vulgatus WT 1.01 | [4] 1.01 | [5] 0.988

C=C[C@H]1CN2CC[C@H]1C[C@H]2[C@H](OC(=O)OCC)c1ccnc2ccc(OC)cc12 [Quinine ethyl carbonate]
inactive: P. vulgatus RND KO 1.01 | P. vulgatus WT 1 | [4] 0.996 | [5] 0.969

CC(C)=CC1C(C(=O)OCc2cccc(Oc3ccccc3)c2)C1(C)C (configuration not stated) [Phenothrin]
inactive: P. vulgatus RND KO 1.01 | P. vulgatus WT 1.01 | [4] 0.998 | [5] 1.01

C[C@]12CC[C@@H]3c4ccc(OC(=O)N(CCCl)CCCl)cc4CC[C@H]3[C@@H]1CC[C@@H]2O [Estramustine]
inactive: P. vulgatus RND KO 0.982 | P. vulgatus WT 0.984 | [4] 1 | [5] 0.968

CCCN1C[C@H](CSC)C[C@@H]2c3cccc4[nH]cc(c34)C[C@H]21 [Pergolide mesylate]
inactive: [1] 1 | [2] 0.998 | Shigella flexneri 0.959 | Vibrio cholerae 0.956 | [3] 1.01 | P. vulgatus RND KO 0.986 | P. vulgatus WT 0.956 | [4] 0.995 | [5] 0.974
